The full data set covers some 7,900 targets. This sample favours those with a hit. About 0.6% of all pairs of compound and target were hits.
How the values were obtained:
Experiment in all cases: log2 fold change, soluble protein after heating vs DMSO (PISA); higher = thermal stabilisation; K562 cells, 10 uM, 30 min; active = over 0.2 and 3.5 SD of the protein, either way, in both replicates (recomputed)
[1] = compound: COC1=CC=C(C=C1)CN2C=CC3=C2C=C(C=C3)C(=O)NO
Outline: (§1)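 Aliquots of K562 cells (2×10^6 cells/mL) treated with 10 μM compound for 30 min were heated for 3 min over 48°C-58°C. After pooling and extraction in PBS with 0.5% NP-40 at 4°C, soluble protein from a 21,000xg, 90 min spin was quantified by TMTpro 16plex LC-MS/MS with channel sums equalised. Thermal stability is expressed against control samples, from duplicates, as a log2 fold change.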

filanesib = compound: CON(C)C(=O)N1N=C(c2cc(F)ccc2F)S[C@@]1(CCCN)c1ccccc1 [filanesib]
Outline: as §1

zotarolimus = compound: CO[C@H]1C[C@@H]2CC[C@@H](C)[C@@](O)(O2)C(=O)C(=O)N2CCCC[C@H]2C(=O)O[C@H]([C@H](C)C[C@@H]2CC[C@H](n3cnnn3)[C@H](OC)C2)CC(=O)[C@H](C)/C=C(\C)[C@@H](O)[C@@H](OC)C(=O)[C@H](C)C[C@H](C)/C=C/C=C/C=C/1C [zotarolimus]
Outline: as §1

idasanutlin = compound: COc1cc(C(=O)O)ccc1NC(=O)[C@@H]1N[C@@H](CC(C)(C)C)[C@](C#N)(c2ccc(Cl)cc2F)[C@H]1c1cccc(Cl)c1F [idasanutlin]
Outline: as §1

alisertib = compound: COc1cc(Nc2ncc3c(n2)-c2ccc(Cl)cc2C(c2c(F)cccc2OC)=NC3)ccc1C(=O)O [alisertib]
Outline: as §1

[2] = compound: COc1cc2nc(-c3cc(F)ccc3O)nc(N[C@@H]3CNC[C@H]3C(C)(C)O)c2cc1OC
Outline: as §1

gefitinib = compound: COc1cc2ncnc(Nc3ccc(F)c(Cl)c3)c2cc1OCCCN1CCOCC1 [gefitinib]
Outline: as §1

[3] = compound: COc1cccc2cc(-c3nc([C@H]4CC[C@H](C(=O)O)CC4)n4ncnc(N)c34)[nH]c12
Outline: as §1

lapatinib = compound: CS(=O)(=O)CCNCc1ccc(-c2ccc3ncnc(Nc4ccc(OCc5cccc(F)c5)c(Cl)c4)c3c2)o1 [lapatinib]
Outline: as §1

pictilisib = compound: CS(=O)(=O)N1CCN(Cc2cc3nc(-c4cccc5[nH]ncc45)nc(N4CCOCC4)c3s2)CC1 [pictilisib]
Outline: as §1

[4] = compound: CS(=O)(=O)c1ccc(-c2cnc(N)c(C(=O)Nc3ccccc3)n2)cc1
Outline: as §1

crizotinib = compound: C[C@@H](Oc1cc(-c2cnn(C3CCNCC3)c2)cnc1N)c1c(Cl)ccc(F)c1Cl [crizotinib]
Outline: as §1

[5] = compound: C[C@@H]1COCCN1C2=NC(=NC(=C2)C3(CC3)S(=O)(=O)C)C4=C5C=CNC5=CC=C4
Outline: as §1

[6] = compound: C[C@H](C1=CC=C(C=C1)C(=O)NC2=C3C=CNC3=NC=C2)N
Outline: as §1

duvelisib = compound: C[C@H](Nc1ncnc2nc[nH]c12)c1cc2cccc(Cl)c2c(=O)n1-c1ccccc1 [duvelisib]
Outline: as §1

gandotinib = compound: Cc1cc(Nc2cc(CN3CCOCC3)c3nc(C)c(Cc4ccc(Cl)cc4F)n3n2)n[nH]1 [gandotinib]
Outline: as §1

tozasertib = compound: Cc1cc(Nc2cc(N3CCN(C)CC3)nc(Sc3ccc(NC(=O)C4CC4)cc3)n2)n[nH]1 [tozasertib]
Outline: as §1

[7] = compound: Cc1cc(SCc2sc(-c3ccc(C(F)(F)F)cc3)nc2C)ccc1OCC(=O)O
Outline: as §1

doramapimod = compound: Cc1ccc(-n2nc(C(C)(C)C)cc2NC(=O)Nc2ccc(OCCN3CCOCC3)c3ccccc23)cc1 [doramapimod]
Outline: as §1

ispinesib = compound: Cc1ccc(C(=O)N(CCCN)[C@@H](c2nc3cc(Cl)ccc3c(=O)n2Cc2ccccc2)C(C)C)cc1 [ispinesib]
Outline: as §1

Measured: log2 fold change

POLR2D (UniProt O15514)
inactive: [1] 0.02 | filanesib 0.009 | zotarolimus -0.029 | idasanutlin -0.083 | alisertib -0.159 | [2] -0.021 | gefitinib -0.001 | [3] 0.043 | lapatinib 0.017 | pictilisib -0.026 | [4] 0.006 | crizotinib 0.192 | [5] -0.08 | [6] 0.038 | duvelisib 0.065 | gandotinib 0.158 | tozasertib -0.012 | [7] -0.068 | doramapimod -0.024 | ispinesib 0.017

PLCG1 isoform 2 (UniProt P19174)
active: crizotinib -0.412
inactive: [1] 0.104 | filanesib -0.139 | zotarolimus 0.038 | idasanutlin 0.017 | alisertib 0.05 | [2] 0.012 | gefitinib -0.047 | [3] 0.029 | lapatinib -0.003 | pictilisib 0.046 | [4] 0.016 | [5] -0.09 | [6] 0.16 | duvelisib -0.037 | gandotinib 0.107 | tozasertib 0.016 | [7] 0.161 | doramapimod 0.001 | ispinesib -0.178

PAK4 (UniProt O96013)
inactive: [1] -0.106 | filanesib 0.068 | zotarolimus 0.03 | idasanutlin -0.021 | alisertib 0.153 | [2] 0.195 | gefitinib 0 | [3] 0.075 | lapatinib -0.047 | pictilisib 0.072 | [4] -0.028 | crizotinib -0.033 | [5] 0.058 | [6] -0.017 | duvelisib 0.037 | gandotinib -0.028 | tozasertib -0.013 | [7] 0.021 | doramapimod -0.042 | ispinesib -0.111

PARG (UniProt Q86W56)
UniProt Q86W56, sequence (Q86W56 whole entry, looked up): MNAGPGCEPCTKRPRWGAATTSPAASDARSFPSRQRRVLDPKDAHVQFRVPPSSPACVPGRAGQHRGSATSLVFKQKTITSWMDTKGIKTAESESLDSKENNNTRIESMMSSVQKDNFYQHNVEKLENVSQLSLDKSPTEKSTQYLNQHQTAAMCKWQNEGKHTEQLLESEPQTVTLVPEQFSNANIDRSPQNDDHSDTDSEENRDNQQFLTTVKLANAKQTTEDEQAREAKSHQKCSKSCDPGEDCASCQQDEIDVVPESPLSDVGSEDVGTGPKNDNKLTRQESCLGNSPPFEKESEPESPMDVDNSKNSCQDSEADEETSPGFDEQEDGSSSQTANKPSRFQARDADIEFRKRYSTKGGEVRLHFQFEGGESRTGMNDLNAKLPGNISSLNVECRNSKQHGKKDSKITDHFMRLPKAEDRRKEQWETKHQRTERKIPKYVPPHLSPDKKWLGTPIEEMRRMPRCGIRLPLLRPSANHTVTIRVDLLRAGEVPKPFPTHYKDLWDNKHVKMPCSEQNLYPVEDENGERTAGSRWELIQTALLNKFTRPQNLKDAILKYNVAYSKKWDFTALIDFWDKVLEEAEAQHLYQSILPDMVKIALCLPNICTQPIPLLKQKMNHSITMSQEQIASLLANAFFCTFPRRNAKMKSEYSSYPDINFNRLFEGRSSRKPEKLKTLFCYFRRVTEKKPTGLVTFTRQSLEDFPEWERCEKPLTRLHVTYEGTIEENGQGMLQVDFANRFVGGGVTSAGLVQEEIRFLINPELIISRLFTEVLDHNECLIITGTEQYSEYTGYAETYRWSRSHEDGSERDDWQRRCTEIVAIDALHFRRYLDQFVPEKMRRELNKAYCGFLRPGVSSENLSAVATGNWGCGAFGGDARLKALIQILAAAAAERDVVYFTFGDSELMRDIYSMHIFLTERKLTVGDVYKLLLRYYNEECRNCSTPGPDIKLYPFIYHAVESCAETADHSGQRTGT
inactive: [1] 0.065 | filanesib -0.057 | zotarolimus 0.048 | idasanutlin -0.093 | alisertib -0.114 | [2] 0.013 | gefitinib 0.023 | [3] 0.094 | lapatinib 0.013 | pictilisib -0.023 | [4] -0.027 | crizotinib -0.147 | [5] 0.013 | [6] 0.016 | duvelisib -0.005 | gandotinib -0.094 | tozasertib 0.022 | [7] 0.123 | doramapimod 0.015 | ispinesib -0.148

PTPN12 (UniProt Q05209)
UniProt Q05209, sequence (Q05209 whole entry, looked up): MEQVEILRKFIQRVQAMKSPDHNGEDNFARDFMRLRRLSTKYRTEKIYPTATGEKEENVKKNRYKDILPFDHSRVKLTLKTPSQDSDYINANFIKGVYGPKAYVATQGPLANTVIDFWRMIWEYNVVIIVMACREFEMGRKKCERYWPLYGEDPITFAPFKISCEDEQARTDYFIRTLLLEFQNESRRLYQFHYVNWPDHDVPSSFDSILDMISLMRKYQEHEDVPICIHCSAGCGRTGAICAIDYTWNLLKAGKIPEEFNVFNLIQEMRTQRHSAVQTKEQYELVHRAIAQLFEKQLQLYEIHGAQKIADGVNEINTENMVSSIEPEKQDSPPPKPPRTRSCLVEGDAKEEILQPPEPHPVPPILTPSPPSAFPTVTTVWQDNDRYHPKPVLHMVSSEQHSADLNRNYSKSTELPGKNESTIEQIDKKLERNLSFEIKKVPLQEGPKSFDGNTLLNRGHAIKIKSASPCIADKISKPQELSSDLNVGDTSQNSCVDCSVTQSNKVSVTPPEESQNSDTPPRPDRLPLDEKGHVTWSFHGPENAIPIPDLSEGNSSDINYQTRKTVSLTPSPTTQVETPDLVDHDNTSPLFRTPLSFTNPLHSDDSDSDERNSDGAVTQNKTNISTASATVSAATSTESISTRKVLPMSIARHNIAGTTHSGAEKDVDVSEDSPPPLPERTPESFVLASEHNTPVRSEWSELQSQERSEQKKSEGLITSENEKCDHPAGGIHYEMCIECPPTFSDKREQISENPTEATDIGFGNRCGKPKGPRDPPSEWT
inactive: [1] -0.024 | filanesib 0.04 | zotarolimus 0.041 | idasanutlin -0.021 | alisertib -0.06 | [2] 0.053 | gefitinib 0.025 | [3] -0.132 | lapatinib 0.039 | pictilisib 0.012 | [4] 0.031 | crizotinib -0.018 | [5] -0.04 | [6] 0.069 | duvelisib -0.022 | gandotinib -0.088 | tozasertib 0.089 | [7] 0.053 | doramapimod -0.004 | ispinesib -0.011

PBX2 (UniProt P40425)
inactive: [1] 0.132 | filanesib -0.055 | zotarolimus 0.115 | idasanutlin 0.102 | alisertib -0.027 | [2] -0.114 | gefitinib -0.02 | [3] 0 | lapatinib 0.014 | pictilisib 0.01 | [4] -0.001 | crizotinib -0.14 | [5] 0.026 | [6] -0.051 | duvelisib 0.018 | tozasertib 0.062 | [7] 0.095 | doramapimod 0.119 | ispinesib -0.102
active: gandotinib -0.632

PLK1 (UniProt P53350)
UniProt P53350, sequence (P53350 whole entry, looked up): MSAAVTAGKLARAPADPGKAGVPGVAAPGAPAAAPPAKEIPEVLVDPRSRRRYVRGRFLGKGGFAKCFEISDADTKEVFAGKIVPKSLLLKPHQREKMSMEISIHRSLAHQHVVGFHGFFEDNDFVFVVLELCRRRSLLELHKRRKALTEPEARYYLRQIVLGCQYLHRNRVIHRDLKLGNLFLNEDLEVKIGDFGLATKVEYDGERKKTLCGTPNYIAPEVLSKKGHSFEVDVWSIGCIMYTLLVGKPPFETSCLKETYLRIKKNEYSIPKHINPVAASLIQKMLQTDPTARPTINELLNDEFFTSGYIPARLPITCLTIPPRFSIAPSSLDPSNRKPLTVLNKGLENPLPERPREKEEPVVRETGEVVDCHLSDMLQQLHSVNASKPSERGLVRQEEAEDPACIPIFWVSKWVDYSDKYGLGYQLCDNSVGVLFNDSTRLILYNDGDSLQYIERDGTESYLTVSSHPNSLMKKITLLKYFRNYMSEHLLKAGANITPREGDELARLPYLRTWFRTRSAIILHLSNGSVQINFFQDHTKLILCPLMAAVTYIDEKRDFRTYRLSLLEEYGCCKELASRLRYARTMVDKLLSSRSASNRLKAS
inactive: [1] 0.013 | filanesib 0.068 | zotarolimus -0.021 | idasanutlin 0.014 | alisertib 0.02 | [2] 0.092 | gefitinib -0.024 | [3] -0.133 | lapatinib 0.041 | pictilisib -0.072 | [4] -0.113 | crizotinib -0.105 | [5] -0.194 | [6] 0.031 | duvelisib 0.012 | gandotinib 0.095 | tozasertib 0.037 | [7] -0.1 | doramapimod 0.032 | ispinesib 0.01

PSMC4 (UniProt P43686)
UniProt P43686, sequence (P43686 whole entry, looked up): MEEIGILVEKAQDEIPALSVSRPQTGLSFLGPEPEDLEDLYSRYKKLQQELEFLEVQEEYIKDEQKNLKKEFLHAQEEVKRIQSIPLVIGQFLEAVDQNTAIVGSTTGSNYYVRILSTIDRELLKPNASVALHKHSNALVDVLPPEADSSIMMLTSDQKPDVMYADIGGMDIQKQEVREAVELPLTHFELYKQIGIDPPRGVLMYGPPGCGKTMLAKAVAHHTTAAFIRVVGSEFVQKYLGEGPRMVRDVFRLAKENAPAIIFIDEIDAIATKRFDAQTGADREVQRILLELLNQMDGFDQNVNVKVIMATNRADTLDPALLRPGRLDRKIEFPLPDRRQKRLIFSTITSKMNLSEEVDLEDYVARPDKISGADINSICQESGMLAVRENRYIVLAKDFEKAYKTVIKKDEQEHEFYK
inactive: [1] -0.052 | filanesib 0.066 | zotarolimus 0.008 | idasanutlin 0.017 | alisertib -0.049 | [2] -0.007 | gefitinib -0.052 | [3] -0.022 | lapatinib 0.033 | pictilisib -0.099 | [4] 0 | crizotinib 0.007 | [5] -0.056 | [6] 0.06 | duvelisib -0.076 | gandotinib -0.011 | tozasertib 0.04 | [7] 0.001 | doramapimod 0.02 | ispinesib -0.02

PARL (UniProt Q9H300)
inactive: [1] -0.061 | filanesib -0.091 | zotarolimus -0.034 | idasanutlin -0.068 | alisertib -0.016 | [2] -0.2 | gefitinib 0.038 | [3] 0.08 | lapatinib 0.04 | pictilisib 0.011 | [4] -0.004 | crizotinib -0.036 | [5] 0.186 | [6] -0.011 | duvelisib 0.03 | gandotinib 0.025 | tozasertib -0.017 | [7] -0.035 | doramapimod -0.009 | ispinesib -0.193

PIK3R1 (UniProt P27986)
inactive: [1] 0.01 | filanesib -0.041 | zotarolimus -0.002 | idasanutlin -0.027 | alisertib -0.075 | [2] 0.054 | gefitinib 0.045 | [3] 0.014 | lapatinib -0.005 | pictilisib 0.048 | [4] 0.033 | crizotinib -0.044 | [5] 0.002 | [6] 0.022 | gandotinib -0.038 | tozasertib -0.026 | [7] 0.051 | doramapimod 0.056 | ispinesib -0.079
active: duvelisib 0.232

PMPCB (UniProt O75439)
UniProt O75439, sequence (O75439 whole entry, looked up): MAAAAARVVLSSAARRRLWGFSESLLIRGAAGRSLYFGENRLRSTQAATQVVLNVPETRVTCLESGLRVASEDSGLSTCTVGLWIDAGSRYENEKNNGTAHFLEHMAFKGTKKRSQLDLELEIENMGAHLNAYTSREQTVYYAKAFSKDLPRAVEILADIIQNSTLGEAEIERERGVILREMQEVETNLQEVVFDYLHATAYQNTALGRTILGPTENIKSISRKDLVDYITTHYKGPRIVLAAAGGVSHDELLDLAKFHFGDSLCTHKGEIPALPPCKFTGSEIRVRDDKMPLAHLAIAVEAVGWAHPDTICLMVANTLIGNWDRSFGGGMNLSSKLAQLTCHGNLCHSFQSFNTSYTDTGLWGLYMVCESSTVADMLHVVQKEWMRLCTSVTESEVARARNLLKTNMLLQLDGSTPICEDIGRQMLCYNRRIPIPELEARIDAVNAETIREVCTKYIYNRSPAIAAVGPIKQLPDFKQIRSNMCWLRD
inactive: [1] -0.046 | filanesib 0.036 | zotarolimus 0.047 | idasanutlin -0.122 | alisertib -0.078 | [2] 0.046 | gefitinib 0.006 | [3] 0.008 | lapatinib -0.054 | pictilisib -0.012 | [4] 0.012 | crizotinib 0.015 | [5] 0.054 | [6] -0.081 | duvelisib 0.055 | gandotinib -0.096 | tozasertib -0.019 | [7] -0.019 | doramapimod 0.009 | ispinesib -0.034

PUM1 isoform 3 (UniProt Q14671)
UniProt Q14671, sequence (Q14671 whole entry, looked up): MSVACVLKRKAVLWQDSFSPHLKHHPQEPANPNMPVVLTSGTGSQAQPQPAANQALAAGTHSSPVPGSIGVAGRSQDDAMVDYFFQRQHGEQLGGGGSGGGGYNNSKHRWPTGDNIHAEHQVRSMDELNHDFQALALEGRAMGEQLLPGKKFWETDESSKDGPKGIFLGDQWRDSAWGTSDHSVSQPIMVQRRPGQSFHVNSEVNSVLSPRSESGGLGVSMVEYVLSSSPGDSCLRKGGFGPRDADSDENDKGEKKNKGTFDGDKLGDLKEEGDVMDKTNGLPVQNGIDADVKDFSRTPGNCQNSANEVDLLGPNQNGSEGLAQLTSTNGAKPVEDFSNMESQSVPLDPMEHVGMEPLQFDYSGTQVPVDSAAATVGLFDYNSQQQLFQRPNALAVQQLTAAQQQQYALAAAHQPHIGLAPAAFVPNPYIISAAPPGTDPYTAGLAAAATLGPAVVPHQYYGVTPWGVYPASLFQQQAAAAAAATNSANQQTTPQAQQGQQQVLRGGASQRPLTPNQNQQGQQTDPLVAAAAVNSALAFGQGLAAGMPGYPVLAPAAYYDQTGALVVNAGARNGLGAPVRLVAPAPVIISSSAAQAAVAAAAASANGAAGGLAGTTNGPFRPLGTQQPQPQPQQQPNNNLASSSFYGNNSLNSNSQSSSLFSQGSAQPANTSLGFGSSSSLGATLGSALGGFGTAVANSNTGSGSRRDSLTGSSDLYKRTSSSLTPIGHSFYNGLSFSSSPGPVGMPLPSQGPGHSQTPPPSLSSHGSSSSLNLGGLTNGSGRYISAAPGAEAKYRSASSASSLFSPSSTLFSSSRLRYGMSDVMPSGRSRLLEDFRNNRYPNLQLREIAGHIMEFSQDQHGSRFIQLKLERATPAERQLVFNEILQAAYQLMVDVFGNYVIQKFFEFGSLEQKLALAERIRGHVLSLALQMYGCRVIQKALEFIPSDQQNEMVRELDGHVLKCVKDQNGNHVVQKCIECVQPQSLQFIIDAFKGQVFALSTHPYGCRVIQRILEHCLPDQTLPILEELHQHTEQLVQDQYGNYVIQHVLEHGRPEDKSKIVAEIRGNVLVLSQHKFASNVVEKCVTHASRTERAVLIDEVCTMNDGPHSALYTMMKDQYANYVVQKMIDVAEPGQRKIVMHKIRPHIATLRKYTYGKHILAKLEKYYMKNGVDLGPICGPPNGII
inactive: [1] -0.003 | filanesib 0.007 | zotarolimus -0.023 | idasanutlin 0.006 | alisertib -0.039 | [2] -0.025 | gefitinib 0.025 | [3] -0.002 | lapatinib 0.004 | pictilisib -0.012 | [4] 0.007 | crizotinib -0.02 | [5] -0.007 | [6] 0.071 | duvelisib 0.008 | gandotinib -0.055 | tozasertib 0.007 | [7] 0.007 | doramapimod -0.03 | ispinesib 0.01

PSMD11 (UniProt O00231)
inactive: [1] 0.018 | filanesib -0.011 | zotarolimus 0.028 | idasanutlin 0.004 | alisertib -0.058 | [2] -0.052 | gefitinib -0.043 | [3] -0.071 | lapatinib 0.086 | pictilisib 0.003 | [4] 0.036 | crizotinib -0.024 | [5] -0.035 | [6] 0.074 | duvelisib -0.04 | gandotinib 0.046 | tozasertib 0.08 | [7] 0.07 | doramapimod 0.013 | ispinesib 0.045

PYGB (UniProt P11216)
inactive: [1] -0.024 | filanesib 0.035 | zotarolimus -0.023 | idasanutlin -0.013 | alisertib -0.019 | gefitinib -0.037 | [3] 0.028 | lapatinib -0.223 | pictilisib -0.164 | crizotinib -0.057 | [5] 0.015 | [6] 0.107 | duvelisib 0.026 | gandotinib -0.045 | tozasertib -0.04 | [7] -0.002 | doramapimod -0.005 | ispinesib 0.013
active: [2] 0.237 | [4] -0.305

PC (UniProt P11498)
active: idasanutlin -0.372
inactive: [1] 0.05 | filanesib 0.08 | zotarolimus -0.04 | alisertib -0.039 | [2] 0.14 | gefitinib 0.024 | [3] 0.014 | lapatinib -0.011 | pictilisib 0.09 | [4] 0.033 | crizotinib 0.103 | [5] 0.199 | [6] 0.167 | duvelisib 0.01 | gandotinib -0.143 | tozasertib -0.048 | [7] 0.024 | doramapimod 0.008 | ispinesib 0.186

PPP1CA (UniProt P62136)
UniProt P62136, sequence (P62136 whole entry, looked up): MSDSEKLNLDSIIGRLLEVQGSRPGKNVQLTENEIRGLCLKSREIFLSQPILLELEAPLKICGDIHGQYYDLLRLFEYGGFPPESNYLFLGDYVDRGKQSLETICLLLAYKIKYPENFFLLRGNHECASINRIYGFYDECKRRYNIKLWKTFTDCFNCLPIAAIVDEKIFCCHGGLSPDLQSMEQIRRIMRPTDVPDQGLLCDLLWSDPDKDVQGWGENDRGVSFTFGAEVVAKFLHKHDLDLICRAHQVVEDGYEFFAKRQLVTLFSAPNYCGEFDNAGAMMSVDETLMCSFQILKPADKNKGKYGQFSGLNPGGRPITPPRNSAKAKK
active: [1] 0.263
inactive: filanesib 0.012 | zotarolimus -0.032 | idasanutlin 0.016 | alisertib 0.024 | [2] 0.015 | gefitinib 0.032 | [3] 0.023 | lapatinib 0.001 | pictilisib 0.013 | [4] 0.042 | crizotinib 0.042 | [5] 0.013 | [6] -0.069 | duvelisib 0.048 | gandotinib 0.026 | tozasertib 0.034 | [7] -0.045 | doramapimod -0.003 | ispinesib 0.083

From the supplement of paper PMC10849652
